Screens deposited in PubChem by Sanford-Burnham Center for Chemical Genomics.
CYP2C9 activ = CYP2C9 (human) activation | P11712 | recombinant CYP2C9, luciferin-H conversion, luminescence; stronger effect = higher value; factor 1 = untreated enzyme, 0 = blocked | activation factor at 5 µM | 96,000 compounds, 1.4% hits | AID 1024;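 active means activation factor of 2 or more for CYP2C9 at a 5 µM dose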
CYP2C19 inhib = human CYP2C19 inhibition | CYP2C19 Supersomes, luciferin-H EGE luminescence, 30 min | inhibition, % at 5 µM | 96,000 compounds, 21% hits;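 active means CYP2C19 inhibition above a set limit at 5 µM in the primary screen, cut at about 50% in these data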
PLAP act = human PLAP activation; 96,000 compounds, 1.2% hits; activation fold at 20 µM; P05187; purified PLAP enzyme, luminescent substrate read-out; stronger effect = higher value; AID 696; in the data active means activation fold above about 2
Target sequence (P05187 whole entry, looked up): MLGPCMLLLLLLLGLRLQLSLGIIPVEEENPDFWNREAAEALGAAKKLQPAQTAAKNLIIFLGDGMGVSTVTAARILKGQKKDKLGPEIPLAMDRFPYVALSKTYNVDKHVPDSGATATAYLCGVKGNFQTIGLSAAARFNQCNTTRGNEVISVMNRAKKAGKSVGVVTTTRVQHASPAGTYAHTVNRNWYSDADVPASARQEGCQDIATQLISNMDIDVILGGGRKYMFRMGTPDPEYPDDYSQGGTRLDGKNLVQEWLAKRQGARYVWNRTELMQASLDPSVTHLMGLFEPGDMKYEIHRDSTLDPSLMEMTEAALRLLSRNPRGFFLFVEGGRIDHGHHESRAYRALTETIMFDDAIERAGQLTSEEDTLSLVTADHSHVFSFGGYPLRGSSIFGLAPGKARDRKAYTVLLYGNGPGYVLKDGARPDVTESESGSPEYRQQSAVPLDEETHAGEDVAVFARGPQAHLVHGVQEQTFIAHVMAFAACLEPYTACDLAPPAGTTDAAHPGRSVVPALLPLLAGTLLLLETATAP
CYP2C19 activ = increases human CYP2C19 enzyme activity. recombinant CYP2C19, luciferin-H EGE luminescence; stronger effect = higher value; 0 = fully inhibited enzyme, 1 = untreated enzyme. activation factor at 5 µM. P33261. 96,000 tested, under 10 active;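 active means activation factor of at least 2 at 5 µM in the primary screen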
CYP2C9 inhib = inhibitors of human CYP2C9. AID 777. inhibition, % at 5 µM. 96,000 compounds, 20% hits. CYP2C9 Supersomes, luciferin-H conversion, luminescence;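 active means blocking of liver enzyme CYP2C9 beyond about 50% at 5 µM, limit read from the data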
A number is an active result; - = inactive. In the library only some 31% were active in any assay of this set; here they are far more common.

SMILES	CYP2C9 activ	CYP2C19 inhib	PLAP act	CYP2C19 activ	CYP2C9 inhib
CCOc1ccc(C2CC(=O)c3c([nH]c(C(=O)OC)c3C)C2)cc1OC (stereo unspecified)	-	-	-	-	52
CCN1C(=O)C(Cc2nc3ccccc3c(=O)n2-c2ccccc2)c2ccccc21 (stereo unspecified)	-	-	-	-	-
O=C(CCN1CCN(CC(=O)Nc2ccccc2F)CC1)Nc1ccccc1F	-	74	-	-	-
COCCn1c(SCC(=O)Nc2cccc(OC)c2)nnc1-c1ccccc1	-	-	-	-	-
CCOc1cc(Br)ccc1S(=O)(=O)N1CC(C)OC(C)C1 (stereo unspecified)	-	-	-	-	-
CCOc1ccccc1C(=O)NC(CO)C(=O)O (stereo unspecified)	-	-	-	-	-
CC1=C(C#N)C(Nc2cc(C)ccn2)(C(F)(F)F)C(=O)N1 (stereo unspecified)	-	76	-	-	-
COc1cc2c(C)nc3onc(-c4ccccc4)c3c2cc1OC	-	54	-	-	77
N=C1C(c2nc(-c3ccc(F)cc3)cs2)=C(O)CN1Cc1ccc(Cl)cc1	-	-	-	-	53.1
Nc1nc(CSc2nc3ccccc3[nH]2)nc(N2CCOCC2)n1	-	-	-	-	-
CSc1cc(C)nc(N(C)C(C)=O)n1	-	-	-	-	-
O=C(NCc1ccc2c(c1)OCO2)c1ccc(N2CCCC2=O)cc1	-	-	-	-	-
CCOC(=O)c1ccccc1NS(=O)(=O)c1ccccc1F	2.9	89	-	-	-
CCN(Cc1ccccc1)C(=O)CCc1nc(-c2ccc(C)cc2)no1	-	81	-	-	88
CC(C)CCNC(=O)COc1ccc2c3c(c(=O)oc2c1)CCC3	-	-	-	-	-
Cn1cc(-c2nnnn2-c2ccc(Cl)cc2)c(C(F)(F)F)n1	-	100	-	-	-
COc1ccc(NC(=O)CSc2nnc(CN3CCOCC3)n2-c2ccccc2)cc1Cl	-	-	-	-	-
COC(=O)c1[nH]c2ccc(C)cc2c1NC(=O)Nc1ccccc1OC	-	-	-	-	-
Cc1ccc(NC(NC(=O)c2ccccn2)C(Cl)(Cl)Cl)cc1 (stereo unspecified)	-	-	-	-	-
COc1ccc(OC)c(S(=O)(=O)NCCO)c1	-	-	-	-	-
COc1ccc(S(=O)(=O)NC(CC(=O)N2CCc3ccccc32)c2ccco2)cc1 (stereo unspecified)	-	-	-	-	-
O=C(OC(C(=O)NC1CCCC1)c1ccccc1F)c1ccco1 (stereo unspecified)	-	-	-	-	69
COc1cc(/C=C/C(=O)c2ccc(Cl)s2)cc(OC)c1O	-	50.1	-	-	-
COc1cccc(C(CC(=O)NCC2CCCO2)NS(=O)(=O)c2ccc(C)cc2)c1OC (stereo unspecified)	-	-	-	-	-
CCN(CC)S(=O)(=O)c1cccc(C(=O)Nc2nc3cc4c(cc3s2)OCCO4)c1	-	-	-	-	67
SMILES	CYP2C9 activ	CYP2C19 inhib	PLAP act	CYP2C19 activ	CYP2C9 inhib
N#CC(c1cccc(Cl)c1)c1ccc2c(C(F)(F)F)cc(C(F)(F)F)nc2n1 (stereo unspecified)	-	-	-	-	78
Cc1cc(C)n(-c2nc3ccccc3c(=O)n2OCc2ccc(F)cc2)n1	-	98.8	-	-	50.2
O=C(NCCC(=O)N1CCN(c2ncccn2)CC1)c1ccccc1Cl	-	-	-	-	54
COC(=O)c1ccc2c(=O)n(Cc3ccco3)c(SCC(=O)Nc3ccccc3Cl)nc2c1	-	-	-	-	87.5
Cc1nnc(SCC(=O)Nc2ccc(Cl)cn2)n1Cc1ccccc1	-	-	-	-	-
CCOC(=O)CSC1=Nc2ccccc2C2=NC(CC(=O)NCc3cccs3)C(=O)N12 (stereo unspecified)	-	-	-	-	65
CCc1cc(C(=O)NNC(=S)NCc2ccccc2)cs1	-	-	-	-	-
Fc1ccc(-c2nc3n(n2)Cc2ccccc2-3)cc1	-	-	-	-	-
O=C(CCCN1C(=O)c2ccccc2C1=O)Nc1sc2c(c1C(=O)NCc1ccco1)CCC2	-	65	-	-	96
NC(=O)NC(c1ccccc1)c1ccccc1F (stereo unspecified)	-	72	-	-	-
C=CCNC(=O)c1ccccc1NS(=O)(=O)c1ccc(SC)cc1	-	97	-	-	-
COc1ccc(OC)c(N(CC(=O)NCc2ccccn2)S(C)(=O)=O)c1	-	-	-	-	-
Cc1ccc(-c2nc(CSCC(=O)N3CCOCC3)c(C)o2)cc1	-	-	-	-	-
CN(CC(=O)N1CCN(c2cccc(Cl)c2)CC1)S(=O)(=O)c1cccs1	-	82	-	-	81
O=C(NCC(=O)N1CCCCC1)c1ccc(Cl)cc1Cl	-	-	-	-	-
CCN(CC(=O)NCc1cccs1)S(=O)(=O)c1ccc(C(C)C)cc1	-	-	-	-	-
CCn1c(SCC(=O)NCc2ccccc2)nc2ccccc2c1=O	-	-	-	-	-
O=c1cc(N2CCN(c3cccc(Cl)c3)CC2)[nH]c(=O)n1C1CCCCC1	-	-	-	-	-
Cc1onc(-c2c(F)cccc2Cl)c1C(=O)OCC(=O)NC(c1ccccc1)c1ccccc1	-	-	-	-	84
O=C(NN1C(=O)C2C3C=CC(C4CC34)C2C1=O)c1ccc(Cl)cc1Cl (stereo unspecified)	-	-	-	-	-
CCOC(=O)c1cn(-c2ccccc2)nc1-c1ccncc1	-	91	-	-	82
COC(=O)c1cc2sccc2n1CC(=O)Nc1ccc(OC)c(OC)c1OC	-	91	-	-	88
Cc1cccc(NC(=O)CSc2nnc(-c3ccccc3)n2N)c1C	-	54.6	-	-	-
O=C(NNC(=O)c1ccccc1F)c1cccc(Cl)c1	-	-	-	-	-
CCCOC(=O)/C(C(N)=NCc1ccccc1)=C(\O)OCCC	-	-	-	-	-
SMILES	CYP2C9 activ	CYP2C19 inhib	PLAP act	CYP2C19 activ	CYP2C9 inhib
COc1ccc2c(c1)C(c1ccc([N+](=O)[O-])cc1)=NNC(c1ccco1)=N2	-	-	-	-	-
COc1ccc2[nH]c(=O)c(CN(C(=O)c3ccncc3)C(C)C)cc2c1	-	-	-	-	50
COc1cc(Nc2cc(C)nc3nc(C)nn23)cc(OC)c1OC	-	-	-	-	-
O[C@@H]1C2CCCC1[C@]1(O)CCCCC1C2 (stereo partly specified)	-	-	-	-	61.5
COc1cccc(C(=O)OCc2ccccc2C#N)c1O	-	92.4	-	-	75.9
CCOC(=O)c1sc(C(=O)OCC)c(OCCO)c1OCCO	-	-	-	-	-
COC(=O)c1cc(C#N)c(NCc2ccccc2)nc1C	-	-	-	-	-
Fc1ccc(COc2ccc(/C=N/n3cnnc3)cc2)cc1	-	92	-	-	92
C=CCNC(=O)c1ccccc1NS(=O)(=O)c1ccccc1	2.3	68	-	-	-
CCCCCCNCc1ccc(Br)cc1	-	75	-	-	-
